Bioassay records as filed in PubChem.
The full list was thinned out, with hits kept by preference.
Pf Dd2 growth: blocks in vitro growth of P. falciparum Dd2; 120,000 tested, 4.3% active; Potency, µM (titrated, usually from 28.9 µM), without a hit: top-dose activity, negative = inhibition, most hits filed as inhibitors; AID 1347417; P. falciparum Dd2 growth, SYBR Green, 72 h; active means well fitted inhibition curve with a large enough effect;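 further: plate controls were DMSO vehicle for no effect and reference drug for full effect; nearly all actives have a fitted effect of over 65% in size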
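Readout: SYBR Green fluorescence, 485 nm excitation, 535 nm emission, after ~16 h lysis at 37C. Before that, Dd2-infected red cells (2.5% hematocrit) grew 72 h with compound, 29 uM top final concentration.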
Active calls of the source: *; ! = not confirmed by another sample; [ ] = another dose, or the depositor's remark. Potency means the concentration at half of the fitted maximal effect.

What do the screens show for `Cc1ccc(CN2CC(Oc3ccccc3C(=O)N3CCOCC3)C2)cc1C`?
Pf Dd2 growth: 2.82µM*

What do the screens show for `O=C(C1CN(c2cccc(Cl)c2)C(=O)N1)N1CCOCC1` (stereo not drawn)?
Pf Dd2 growth: 2.8%[44.1 µM]

What do the screens show for `O=C(c1ccc2c(c1)OCO2)N1CCN(c2cc(-c3ccc(Cl)cc3)[nH]n2)CC1`?
Pf Dd2 growth: -19.3%

What do the screens show for `COCC1CN(C(=O)c2ccc3cc[nH]c3c2)CC12CCOCC2` (stereo not drawn)?
Pf Dd2 growth: 16.7%

How did CCN(CC)Cc1nc(C2(O)CCN(Cc3ccc(F)cc3)CC2)cs1 do in these assays?
Pf Dd2 growth: inactive

What do the screens show for `O=C(NCc1ccc(F)cc1)C1CCc2nnc(-c3ccc(Cl)cc3Cl)n21` (stereo not drawn)?
Pf Dd2 growth: 3.16µM*

What do the screens show for `CCc1nc(-c2c3n(c(=O)n(CC(=O)NCc4ccc(Cl)cc4)c2=O)CCCC3)no1`?
Pf Dd2 growth: 8.9%

Results for COc1ccc(OCC(=O)Nc2cc(-c3cccc(Cl)c3)nn2-c2ccccc2)cc1 ?
Pf Dd2 growth: inactive

Results for COC(=O)C1=C(C)N=C2SC=C(CC(=O)NC3CC3)N2C1c1ccc(C)cc1C (stereo not drawn) ?
Pf Dd2 growth: inactive

What do the screens show for `CCOC(=O)C1CCN(c2cc3c(cc2NC(=O)c2ccccc2Cl)n(C)c(=O)n3C)CC1`?
Pf Dd2 growth: 11.2µM*

Results for COc1ccc(CCC(=O)N2CCC[C@H]2c2nc(-c3ccccc3Cl)no2)cc1 ?
Pf Dd2 growth: 16.8%

What do the screens show for `CC1=C[C@@H](CNCc2ccncc2)[C@H](C(C)C)C[C@H]1Cc1nnc(C)o1`?
Pf Dd2 growth: inactive

How did COCC(=O)NC[C@H]1OC[C@@H](N(Cc2ccncc2)Cc2ccncc2)[C@@H]1O do in these assays?
Pf Dd2 growth: 0.1%[44.1 µM]

Results for COc1ccc(CNC(=O)CCS(=O)(=O)c2cc(Br)cc3c2N(C(C)=O)C(C)C3)cc1 (stereo not drawn) ?
Pf Dd2 growth: 3.5%

Results for COc1ccc(OC2CN(C(=O)c3ccc(C)cc3)C2)cc1 ?
Pf Dd2 growth: 22.6%[44.1 µM]

How did O=C(c1ccc(C(F)(F)F)cc1)N1CCC2(C1)C(=NC1CCCCC1)NC(=O)N2c1cc(F)cc(F)c1 (stereo not drawn) do in these assays?
Pf Dd2 growth: 8.91µM*

How did COc1ccc2nc(C[C@@H]3C[C@@H](C(C)C)[C@H](CNC(=O)[C@@H]4CCCC[C@@H]4C(=O)O)C=C3C)[nH]c2c1 do in these assays?
Pf Dd2 growth: -24.3%

Results for O=C(c1ccccn1)N1C[C@@H]2OCC(=O)N(CC3CCCCC3)[C@@H]2C1 ?
Pf Dd2 growth: 2.1%[44.1 µM]

Results for COCC1CN(C(C)=O)CC12CCN(C(=O)c1ccc(C(F)(F)F)cc1)CC2 (stereo not drawn) ?
Pf Dd2 growth: 13.9%

What do the screens show for `CCN1CCN(c2cc(C)c3cc(NC(=O)/C=C/c4cccc(OC)c4OC)ccc3n2)CC1`?
Pf Dd2 growth: 1.12µM*

Results for CCOC(=O)C1CCCN(c2ncnc3c2cnn3-c2ccc(C)c(Cl)c2)C1 (stereo not drawn) ?
Pf Dd2 growth: 62.1%

What do the screens show for `COCCN1CC2(CCCN(C(=O)NCCc3cccs3)C2)CCC1=O` (stereo not drawn)?
Pf Dd2 growth: 8.7%

How did CC(=O)N1CCC(N2CCOC[C@H]2c2ncc(-c3ccc(S(C)(=O)=O)cc3)[nH]2)CC1 do in these assays?
Pf Dd2 growth: 16.5%[44.1 µM]

What do the screens show for `COCC(=O)Nc1cc(C(=O)N2CCc3cc(OC)c(OC)cc3C2)c2c(c1)nc(C1CCC1)n2C`?
Pf Dd2 growth: inactive

How did O=C(N[C@@H]1CCC[C@@H]1C(=O)N1CCCC1)c1ccncc1 do in these assays?
Pf Dd2 growth: 9.1%

What do the screens show for `CCOc1ccc(C2=C(C(C)=O)Sc3nnc(C)n3N2C(C)=O)cc1`?
Pf Dd2 growth: 1.12µM*

How did CCS(=O)(=O)N1C[C@@H]2CN(Cc3ncc[nH]3)C[C@]2(C(=O)O)C1 do in these assays?
Pf Dd2 growth: -5.3%

Results for COC(=O)C(NC(=O)N1CCc2nc3cc(-c4ccccc4)[nH]n3c(=O)c2C1)C(C)C (stereo not drawn) ?
Pf Dd2 growth: inactive[5.79 µM]

What do the screens show for `Cc1ccc2c(c1)C(C)(c1ccccc1)CC(C)(C)N2C(=O)c1ccc(F)cc1` (stereo not drawn)?
Pf Dd2 growth: 5.62µM*

Results for Cc1nnc(N2CCC(C(=O)NCc3cccc(Cl)c3)CC2)c2nn(-c3ccccc3)c(C)c12 ?
Pf Dd2 growth: -1.4%

How did Cc1ccccc1C(=O)N1CCc2nc3cc[nH]n3c(=O)c2C1 do in these assays?
Pf Dd2 growth: inactive[5.79 µM]

Results for COc1ccc(C(=O)N2CCCn3cncc3C2)c(OC)c1OC ?
Pf Dd2 growth: 6.8%

Results for O[C@]12CCNC[C@H]1CN(Cc1cccc(-c3ccccc3)c1)CC2 ?
Pf Dd2 growth: 8.91µM*

What do the screens show for `COc1ccccc1NC(=O)NCc1cccn1Cc1ccccc1`?
Pf Dd2 growth: -0.2%

How did COc1ccccc1Nc1sc(C(=O)c2ccc(F)cc2)c(N)c1S(=O)(=O)c1ccc(C)cc1 do in these assays?
Pf Dd2 growth: -28.7%

How did CC(C)(O)CCc1cccc(C(=O)NC2CCN(S(C)(=O)=O)CC2)c1 do in these assays?
Pf Dd2 growth: 4.8%

Results for Cc1ccc(Nc2ncc(C(=O)N3CCN(c4cccc(Cl)c4)CC3)c3ccccc23)cc1Cl ?
Pf Dd2 growth: inactive

What do the screens show for `COCC1CN(C(C)=O)CC12CCN(Cc1cccn1C)CC2` (stereo not drawn)?
Pf Dd2 growth: -17.0%

What do the screens show for `CC(C)N1CCN(C2CCN(c3ccc4c(c3)CCC4)CC2)CC1CCO` (stereo not drawn)?
Pf Dd2 growth: -19.1%

How did CCOC(=O)C1CCCCN1C(=O)c1c(C)oc2c1CN(Cc1cccc(F)c1)CC2 (stereo not drawn) do in these assays?
Pf Dd2 growth: 6.31µM*

Results for COC(=O)N1CCC2(CC1)C(=O)NCN2Cc1ccc(Cl)cc1 ?
Pf Dd2 growth: inactive

What do the screens show for `Cc1cccc(OCCc2noc(C3CCN(C(=O)c4cc(C)nn4C)C3)n2)c1` (stereo not drawn)?
Pf Dd2 growth: inactive

Results for O=C(c1ccco1)N1CC(Oc2ccc(-c3nc(-c4ccccc4)no3)cc2)C1 ?
Pf Dd2 growth: -5.9%[5.79 µM]

How did CC(C)c1nc2c(c(-c3ccc(O)cc3)n1)CN(CC1CC1)CC2 do in these assays?
Pf Dd2 growth: inactive

What do the screens show for `Fc1ccc(CN2CCOC[C@H]2c2ncc(-c3ccc(Cl)s3)[nH]2)cc1`?
Pf Dd2 growth: 11.2µM*

What do the screens show for `O=C(Cc1cccc(Cl)c1)N1CCC(n2cc(-c3nc(-c4ccccc4)no3)nn2)C1` (stereo not drawn)?
Pf Dd2 growth: 138.4%

How did O=C1CCC2(CCNCC2)CN1CCCNc1cccnc1 do in these assays?
Pf Dd2 growth: 7.8%

Results for COc1ccc(-c2nc(-c3c(C)noc3C)cc3cc(CO)oc23)cn1 ?
Pf Dd2 growth: 19.3%[44.1 µM]

What do the screens show for `O=C(NCCc1ccncc1)C1CN(C(=O)c2cccc(Cl)c2)CC12CCOCC2` (stereo not drawn)?
Pf Dd2 growth: 3.7%

How did Cc1noc(-c2ccco2)c1C(=O)NCc1ccc(F)cc1F do in these assays?
Pf Dd2 growth: inactive

Results for COc1ccc(-c2nc(C3CC3)nc3c2CCN(Cc2ccc(C#N)cc2)CC3)cc1 ?
Pf Dd2 growth: 7.94µM*

How did COc1ccc(-c2cn3c(n2)sc2cc(C(=O)NCc4ccccc4)ccc23)cc1 do in these assays?
Pf Dd2 growth: 16.1%

How did Cn1cc([C@@H](NC(=O)CCc2ccc3c(c2)OCO3)C2CC(O)C2)cn1 (stereo partly drawn) do in these assays?
Pf Dd2 growth: -13.5%

What do the screens show for `COc1ccc(C(=O)N2C[C@@H]3C[C@H](C2)c2ccc(NC(=O)Nc4cccc(C#N)c4)c(=O)n2C3)cc1`?
Pf Dd2 growth: inactive
